# Reference: PubChem BioAssay (NCATS)
# Records with an inconclusive call do not appear. Activity calls are given as the source filed them. Calls come from the whole dose curve; as a rule, active = well fitted cell-killing curve with a large enough effect; inconclusive = small, poorly fitted or top-dose-only effect, or effect the other way; inactive = no such curve, though single readings can be large or run the other way.
# How the values were obtained:
# [1] = Quantitative High-Throughput drug screen in 47 multiple myeloma cell lines against the NCATS MIPE library collection: ARD_JJKsccE7 cell viability assay (AID 1918929)
# In short: (§1)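 Myeloma cell lines, 500 cells per well, exposed to MIPE 4.0 library compounds for 48 h at 37C, 5% CO2. Viability from ATP by CellTiter-Glo luminescence; normalised to DMSO (100%) and media-only (0%) wells.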
# [2] = Quantitative High-Throughput drug screen in 47 multiple myeloma cell lines against the NCATS MIPE library collection: Karpas620_DSMZ cell viability assay (AID 1918959); note: nearly all actives have a fitted effect of over 30% in size
# In short: (§2)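 Steps: seed 500 cells per well; pin-transfer MIPE 4.0 library; incubate 48 h at 37C, 5% CO2, humidified; add CellTiter-Glo, 5 min room temperature; read luminescence.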
# [3] = Quantitative High-Throughput drug screen in 47 multiple myeloma cell lines against the NCATS MIPE library collection: Karpas417_ECACC cell viability assay (AID 1918961); conditions: Karpas417 myeloma viability, CellTiter-Glo ATP luminescence, 48 h; viability (% of DMSO): at 45.8 µM (top of the series)
# In short: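 CellTiter-Glo luminescence (ATP) after 48 h compound exposure, 37C/5% CO2; 500 cells/well; MIPE 4.0 approved/investigational drugs pinned in; DMSO = 100%, media only = 0% viability.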
# [4] = Quantitative High-Throughput drug screen in 47 multiple myeloma cell lines against the NCATS MIPE library collection: Delta47_JCRB cell viability assay (AID 1918925; note: nearly all actives have a fitted effect of over 45% in size)
# In short: as §1
# [5] = Quantitative High-Throughput drug screen in 47 multiple myeloma cell lines against the NCATS MIPE library collection: AMO1_DSMZ cell viability assay (AID 1918927; note: nearly all actives have a fitted effect of over 30% in size)
# In short: as §1
# [6] = Quantitative High-Throughput drug screen in 47 multiple myeloma cell lines against the NCATS MIPE library collection: ARP1_JJKsccF8 cell viability assay (AID 1918928; note: nearly all actives have a fitted effect of over 40% in size)
# In short: (§3)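 500 cells/well; MIPE 4.0 library pinned in; 48 h, 37 °C, 5% CO2; CellTiter-Glo ATP luminescence. Controls: DMSO = 100% viability, medium only = 0%.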
# [7] = Quantitative High-Throughput drug screen in 47 multiple myeloma cell lines against the NCATS MIPE library collection: EJM_DSMZ cell viability assay (AID 1918926; note: nearly all actives have a fitted effect of over 30% in size)
# In short: as §1
# [8] = Quantitative High-Throughput drug screen in 47 multiple myeloma cell lines against the NCATS MIPE library collection: KMM1_JCRB cell viability assay (AID 1918960); note: nearly all actives have a fitted effect of over 30% in size
# In short: as §3
# [9] = Quantitative High-Throughput drug screen in 47 multiple myeloma cell lines against the NCATS MIPE library collection: FR4_PLB cell viability assay (AID 1918924; note: nearly all actives have a fitted effect of over 35% in size)
# In short: as §2
# Potency is the fitted concentration of half-maximal effect.
smiles,measurement,setting,value
CC(C)(C)NC(=O)[C@H]1CN(Cc2cccnc2)CCN1C[C@@H](O)C[C@@H](Cc1ccccc1)C(=O)N[C@H]1c2ccccc2C[C@H]1O,Potency,[1],inactive
same,Potency,[2],inactive
same,Potency,[3],inactive
COc1cc(OC2CCN(C)CC2)ccc1Nc1ncc2c(n1)n(C1CCCC1)c(=O)n2C,Potency,[4],5.9 µM (active)
same,Potency,[5],11.8 µM (active)
same,Potency,[6],16.6 µM (active)
same,Potency,[1],9.35 µM (active)
Cc1ccc(CN2CCNCC2)cc1NC(=O)CNc1ccc(F)c(F)c1,Potency,[4],inactive
same,Potency,[7],3.32 µM (active)
same,Potency,[8],inactive
CN(c1ncccc1CNc1nc(Nc2ccc3c(c2)CC(=O)N3)ncc1C(F)(F)F)S(C)(=O)=O,Potency,[9],5.9 µM (active)
same,Potency,[5],3.32 µM (active)
same,Potency,[6],9.35 µM (active)
same,Potency,[1],2.64 µM (active)
same,Potency,[3],1.87 µM (active)
COc1c(N2C[C@@H]3CCCN[C@H]3C2)c(F)cc2c(=O)c(C(=O)O)cn(C3CC3)c12,Potency,[4],inactive
same,Potency,[6],37.2 µM (active)
same,Potency,[2],inactive
Cn1cc(-c2ccncc2)c(-c2ccc(OCc3ccc4ccccc4n3)cc2)n1,Potency,[4],2.64 µM (active)
same,Potency,[5],3.32 µM (active)
same,Potency,[6],4.69 µM (active)
same,Potency,[1],6.62 µM (active)
same,Potency,[2],4.69 µM (active)
same,Potency,[8],8.33 µM (active)
CN1CC[C@@H](c2c(O)cc(O)c3c(=O)cc(-c4ccccc4Cl)oc23)[C@@H](O)C1,Potency,[9],0.0332 µM (active)
same,Potency,[5],0.0264 µM (active)
same,Potency,[6],0.0833 µM (active)
same,Potency,[2],0.0935 µM (active)
same,Potency,[8],0.059 µM (active)
same,Potency,[3],0.0187 µM (active)
COc1cc2c(Oc3ccc4[nH]c(C)cc4c3F)ncnc2cc1OCCCN1CCCC1,Potency,[4],3.32 µM (active)
same,Potency,[6],23.5 µM (active)
same,Potency,[2],2.96 µM (active)
same,Potency,[8],2.35 µM (active)
O=C(C=Cc1c(C(=O)O)[nH]c2cc(Cl)cc(Cl)c12)Nc1ccccc1,Potency,[4],inactive
same,Potency,[7],inactive
same,Potency,[5],inactive
same,Potency,[6],inactive
same,Potency,[1],inactive
same,Potency,[2],inactive
same,Potency,[8],inactive
same,Potency,[3],inactive
O=C(NCCCNc1nc(Nc2cccc(NC(=O)N3CCCC3)c2)ncc1I)c1cccs1,Potency,[4],4.69 µM (active)
same,Potency,[7],14.8 µM (active)
same,Potency,[6],16.6 µM (active)
same,Potency,[2],inactive
same,Potency,[8],inactive
CC[C@H](CO)Nc1nc(NCc2ccccc2)c2ncn(C(C)C)c2n1,Potency,[4],16.6 µM (active)
same,Potency,[5],9.35 µM (active)
Nc1ccn([C@@H]2O[C@H](CO)[C@H](O)C2(F)F)c(=O)n1,Potency,[4],0.0418 µM (active)
same,Potency,[5],0.059 µM (active)
same,Potency,[6],0.105 µM (active)
same,Potency,[1],0.296 µM (active)
same,Potency,[8],0.0833 µM (active)
O=C(C=Cc1cccnc1)NCCCCC1CCN(C(=O)c2ccccc2)CC1,Potency,[7],inactive
same,Potency,[8],0.0148 µM (active)
same,Potency,[3],13.2 µM (active)
Cc1nc2ccc(CN(C)c3ccc(C(=O)N[C@@H](CCC(=O)O)C(=O)O)s3)cc2c(=O)[nH]1,Potency,[7],inactive
same,Potency,[5],0.0662 µM (active)
same,Potency,[6],0.0209 µM (active)
same,Potency,[2],inactive
same,Potency,[3],inactive
CN1c2cc(O)c(N=NC(N)=O)cc2CC1S(=O)(=O)O (stereo not drawn),Potency,[7],inactive
same,Potency,[6],inactive
same,Potency,[1],0.0012 µM (active)
same,Potency,[8],inactive
CN1CCN(c2ccc3nc(-c4c(N)c5c(F)cccc5[nH]c4=O)[nH]c3c2)CC1,Potency,[4],2.35 µM (active)
same,Potency,[7],18.7 µM (active)
same,Potency,[5],11.8 µM (active)
same,Potency,[6],20.9 µM (active)
same,Potency,[2],8.33 µM (active)
same,Potency,[3],8.33 µM (active)
CC(C)(C)c1cc(C(C)(C)C)c(NC(=O)c2c[nH]c3ccccc3c2=O)cc1O,Potency,[5],inactive
same,Potency,[1],inactive
same,Potency,[8],inactive
same,Potency,[3],inactive
CC(=O)OCCN1C(=O)c2c(C)nc3ccc(S(=O)(=O)N4CCOCC4)cc3c2C1=O,Potency,[9],inactive
same,Potency,[5],inactive
same,Potency,[6],inactive
same,Potency,[1],inactive
same,Potency,[8],inactive
same,viability (% of DMSO),[3],109% (active)
CNC(=O)c1c(F)cccc1Nc1nc(Nc2cc3c(cc2OC)CCN3C(=O)CN(C)C)nc2[nH]ccc12,Potency,[9],10.5 µM (active)
same,Potency,[7],0.209 µM (active)
same,Potency,[6],5.26 µM (active)
same,Potency,[3],inactive
Cc1cc(Nc2cc(N3CCN(C)CC3)nc(C=Cc3ccccc3)n2)n[nH]1,Potency,[7],38.2 µM (active)
same,Potency,[5],8.55 µM (active)
same,Potency,[6],4.29 µM (active)
same,Potency,[1],13.6 µM (active)
CC1(C)O[C@@H]2C[C@@H]3[C@H]4C[C@@H](F)C5=CC(=O)C=C[C@]5(C)[C@@]4(F)[C@@H](O)C[C@]3(C)[C@]2(C(=O)CO)O1,Potency,[9],inactive
same,Potency,[7],inactive
same,Potency,[6],0.0074 µM (active)
same,Potency,[3],inactive
C[C@H]1C[C@@H]2[C@@H]([C@@H](O)C[C@@]3(C)[C@H]2CC[C@]3(O)C(=O)CO)[C@@]2(C)C=CC(=O)C=C12,Potency,[9],inactive
same,Potency,[5],inactive
same,Potency,[2],inactive
same,Potency,[3],0.132 µM (active)
